High-throughput results deposited in PubChem by National Center for Advancing Translational Sciences (NCATS).
RXFP1 ag: agonists of human relaxin receptor RXFP1 | AID 2676 | Potency, µM (doses to about 57.5 µM), inactives show at the top dose activation, hits mostly activators | 0.3% of 370,000 active | HEK293T-RXFP1 cAMP TR-FRET, 30 min; response scale: percent of porcine relaxin response, buffer zero; further: potency means the concentration at half of the fitted maximal effect; on the % scale 0 is the no-effect control and ±100 the full control effect; nearly all actives have a fitted effect of over 60% in size
Target sequence (Q9HBX9 whole entry, looked up): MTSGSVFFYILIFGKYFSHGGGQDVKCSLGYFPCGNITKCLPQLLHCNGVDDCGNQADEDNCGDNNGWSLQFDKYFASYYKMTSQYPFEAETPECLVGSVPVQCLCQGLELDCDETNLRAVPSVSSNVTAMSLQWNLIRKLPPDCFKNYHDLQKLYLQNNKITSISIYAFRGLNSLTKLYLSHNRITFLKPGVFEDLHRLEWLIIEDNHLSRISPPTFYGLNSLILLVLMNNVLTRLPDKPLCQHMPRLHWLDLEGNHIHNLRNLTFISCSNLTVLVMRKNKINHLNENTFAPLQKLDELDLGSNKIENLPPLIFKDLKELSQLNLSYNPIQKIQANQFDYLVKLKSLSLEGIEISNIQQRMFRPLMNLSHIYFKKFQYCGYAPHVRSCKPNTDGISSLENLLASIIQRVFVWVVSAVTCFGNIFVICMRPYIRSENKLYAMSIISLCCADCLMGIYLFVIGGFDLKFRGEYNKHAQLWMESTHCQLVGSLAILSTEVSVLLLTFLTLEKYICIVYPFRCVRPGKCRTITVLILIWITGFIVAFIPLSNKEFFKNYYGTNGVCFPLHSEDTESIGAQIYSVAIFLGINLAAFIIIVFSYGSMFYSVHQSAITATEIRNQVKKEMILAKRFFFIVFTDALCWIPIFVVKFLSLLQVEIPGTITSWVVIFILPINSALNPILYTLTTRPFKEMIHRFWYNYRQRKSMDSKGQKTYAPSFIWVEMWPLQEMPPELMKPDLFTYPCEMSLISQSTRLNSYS
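HEK293T cells stably expressing RXFP1 were pretreated with the PDE4 inhibitor Ro 20174, exposed to compounds for 30 min at 37C, lysed, and cAMP was read by TR-FRET. Data normalized to buffer (basal) and 29 nM porcine relaxin (100%).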
gsp agonist: agonists of gsp mutant (McCune-Albright syndrome) | gsp mutant cells, cAMP HTRF, 30 min | 0.13% of 340,000 active | Potency, µM (series often up to 76.9 µM), for inactives: at the top dose activation (cAMP increase), hits mostly activators; active means well fitted activation curve with a large enough effect; inconclusive means small, poorly fitted or top-dose-only effect, or another doubt; inactive means no such curve, though single readings can be large or run the other way; cell line not stated here;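 further: phosphodiesterase inhibitor Ro 20-1724 added with compounds to block cAMP breakdown; potency means the concentration at half of the fitted maximal effect; nearly all actives have a fitted effect of over 60% in size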
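Cells stably selected in G418 were plated at 2000/well, grown 16-24 hr, then given compounds in DMSO with the PDE inhibitor […] (300 uM solution added) for 30 min at 37C; cAMP was read by HTRF.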
RXFP1 antag: antagonists of human relaxin receptor RXFP1. Q9HBX9. HEK293-RXFP1, relaxin-stimulated cAMP HTRF, 30 min; hits give low values. activity change, negative = inhibition, % at 57.5 µM. 0.59% of 350,000 active. AID 1259400;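 active means activity change of -60% or lower, but not beyond a set lower limit; inconclusive means change between -60% and -40%, or beyond the set limit; inactive means change above -40%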; further: on the % scale 0 is the no-effect control and ±100 the full control effect
gsp antagonist: gsp mutant antagonism; gsp-mutant cells, cAMP HTRF, 30 min; Potency, µM (top dose mostly 76.9 µM), for the others: top-dose activity change, negative = inhibition, actives largely listed as inhibitors; 0.4% of 340,000 active; calls by dose curve; cell line not stated here;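 further: intracellular cAMP measured with PDE inhibitor Ro 20-1724 present during compound exposure; potency means the concentration at half of the fitted maximal effect; on the % scale 0 is the no-effect control and ±100 the full control effect; nearly all actives have a fitted effect of over 65% in size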
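G418-selected cells were plated in DMEM/10% FBS for 16-24 h at 37C, then treated with compounds plus the PDE inhibitor […] (300 uM solution added) for 30 min at 37C. Intracellular cAMP was measured by HTRF after 30 min lysis at room temperature.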
PTHR1 agonist: agonists of human PTHR1 parathyroid hormone receptor. 0.075% of 410,000 active. Potency, µM (titrated, usually from 115 µM), without a hit: at the highest dose activation, actives largely listed as activators. Q03431. HEK293 GP2 PTHR1 cells, GloSensor cAMP luminescence, 1 h; further: potency means the concentration at half of the fitted maximal effect; nearly all actives have a fitted effect of over 55% in size
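HEK-293-derived GP2 cells expressing PTHR1 and a GloSensor cAMP reporter, 3,000/well, plated overnight, given luciferin plus IBMX (each 0.5 mM as added) for 1 h at 37 °C, then compound for 1 h at 37 °C. Luminescence was read after 15 min at room temperature.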
An asterisk follows results filed as active; i = inactive; ? = inconclusive; . = not tested or not shown; [ ] = another dose, or the depositor's remark. Rows were chosen to be rich in hits. Some 1% of all compounds tested hit in one or more screens of this group. Unless noted, the call rests on the fitted dose curve; in most records, active means well fitted curve in the direction sought with a large enough effect; inconclusive means small, poorly fitted or top-dose-only effect, or another doubt; inactive means no such curve, though single readings can be large; an effect the other way counts as inactive or inconclusive.

SMILES	RXFP1 ag	gsp agonist	RXFP1 antag	gsp antagonist	PTHR1 agonist
CC1=Nc2ccc(C)cc2/C1=C/c1c(N)n2c(S(=O)(=O)C(C)C)nsc2nc1=O	0%	-19%	-16	40µM*	-89%
COc1ccc(NC(=O)CC2C(=O)N(C)C(=S)N2CCc2ccc(F)cc2)cc1 (centres undefined)	0%	-18%[15.4 µM]	-27	-8%	-19%
CC(=O)Nc1ccc(C(=O)c2ccccc2)cc1	0%	24%	-11	?	i
CCOc1ccc(NC(=O)C2CCCN(c3nnc(-n4c(C)ccc4C)s3)C2)cc1 (centres undefined)	-1%	.	-8	.	i
CCOC(=O)N1CCN(C(=O)c2oc3ccc(S(=O)(=O)N4CC(C)CC(C)C4)cc3c2C)CC1 (centres undefined)	0%	3%	2	35µM*	-2%[57.5 µM]
CCCSc1cc(NCCOC(=O)CCC)c([N+](=O)[O-])c2nonc12	2%	28%	-40	5%	-33%
CCn1c(SCC(=O)c2[nH]c(C)c(C(C)=O)c2C)nnc1-c1ccccc1	3%	-3%	6	20µM*	-16%[57.5 µM]
Cc1ccc(-c2nc3cc(C(C)C)ccc3o2)cc1NC(=O)c1cccs1	-1%	.	.	.	-8%
Cc1nc(N2CCN(c3ccccn3)CC2)c2c(C)c(C(=O)Nc3ccc(F)cc3F)sc2n1	-2%	-1%[15.4 µM]	11	-36%	-20%
CCOc1cccc(-c2c(C(=O)N/N=C(\C)c3ccncc3)nnn2-c2nonc2N)c1	-3%	4%	-62*	-11%	i
CC12CCC(=O)N1C(C(=O)N1CCN(S(=O)(=O)c3ccc(Br)cc3Cl)CC1)CS2 (centres undefined)	5%	-18%[15.4 µM]	-66*	-1%	-13%
Cc1cc(=O)[nH]c2nnc(SCC(N)=O)n12	0%	.	7	.	-9%
COc1ccccc1CC(Cc1nc2ccccc2[nH]1)c1nc2ccccc2[nH]1 (centres undefined)	2%	?	-67*	-19%	i
CCN1CCN(CCCNC(=O)Cn2c(-c3cccs3)cc3cc(Cl)ccc32)CC1	3%	.	-69*	.	-20%
CCOC(=O)c1c(C)[nH]c(C)c1S(=O)(=O)N(C)CC(=O)Nc1ccc(C)c(N(C)C)c1	-1%	.	.	.	-9%
O=C(Nc1ccccn1)c1ccc([N+](=O)[O-])o1	3%	?	14	4%	-35%
O=C1/C(=C\c2ccccn2)SC(=S)N1c1ccc(S(=O)(=O)Nc2nccs2)cc1	0%	0%[15.4 µM]	-81*	40µM*	-21%
CN(C(=O)c1ccc2c(c1)OCCO2)c1c(N)n(Cc2ccccc2)c(=O)[nH]c1=O	1%	0%[15.4 µM]	-8	2%	i
Cc1ccc(NC(=O)CN2CCSc3ccc(S(=O)(=O)N4CCCC4)cc32)cc1	5%	.	.	.	-34%
CC(C)S(=O)(=O)c1oc(-c2cccs2)nc1S(=O)(=O)c1ccc(F)cc1	2%	.	-79*	.	-5%
Cc1ccc2c(n1)Oc1ccc(C(C)C(=O)OCC(=O)N(C)C)cc1C2 (centres undefined)	.	.	-5	.	.
COc1cccc(CNc2ncc(Br)cc2Br)c1O	3%	-38%	-78*	-8%	-61%[57.5 µM]
COc1ccc(OC(=O)N(CC(=O)O)Cc2ccc(OCCc3nc(-c4ccccc4)oc3C)cc2)cc1	.	.	7	.	.
CCCCCN(CCCOC)C(=O)C(CCC(=O)O)NC(=O)c1ccc(Cl)c(Cl)c1 (centres undefined)	.	.	-27	.	.
O=S(=O)(Nc1ccccn1)c1ccc(Cl)cc1	-1%	8%	6	8%	i
SMILES	RXFP1 ag	gsp agonist	RXFP1 antag	gsp antagonist	PTHR1 agonist
COc1ccc(C)cc1NC(=O)c1ccccc1NS(=O)(=O)c1ccc(Cl)s1	3%	8%	-2	35µM*	-49%
CCOc1ccc(S(=O)(=O)N(CC)CC)cc1NC(=O)CSCc1c(C)noc1C	17%	10µM*	10	1%	i
CCc1cc(=O)oc2c(C)c(OS(C)(=O)=O)ccc12	.	-1%	1	1%	i
CC(=O)OCCCN1c2ccccc2Nc2nnc(-c3ccccc3)cc21	0%	-11%	-4	40µM*	-36%
COc1ccc(C(=O)Nc2ccc(Cl)c(S(=O)(=O)Nc3ccccc3OC)c2)cc1	1%	-21%	5	-26%	-43%
Cc1cc(C)c(NC(=O)Cn2c(=O)n(CCc3ccccc3)c(=O)c3ccccc32)c(C)c1	8%	.	.	.	-6%
CS(=O)(=O)Nc1ccc(C2=NN(C(=O)c3ccco3)C(c3ccccc3F)C2)cc1 (centres undefined)	0%	-32%	-14	28µM*	-12%
Cc1cc(Cl)ccc1OCC(=O)NNC(=O)C1CCN(c2ncnc3sc(C)c(C)c23)CC1	0%	17%	-20	35µM*	-46%
CC1(C)O[C@H]2[C@@H](O1)[C@@H](C(=O)Nc1ccccc1C(F)(F)F)O[C@@H]1OC(C)(C)O[C@@H]12	1%	.	-9	.	-33%
CCOC(=O)c1cccc(NC(=O)c2cc3ccccn3n2)c1	2%	.	-3	.	-28%
Cc1nn(C)c(C)c1CN(C)S(=O)(=O)c1ccc2ccccc2c1	1%	9%	-2	14µM*	-33%
Cc1ccc2[nH]c3c(N4CCN(Cc5ccccc5)CC4)ncnc3c2c1	-3%	-14%	?	16µM*	-12%
Cc1ccc(O)c(N=CC2=C(O)c3ccccc3C2=O)c1	28µM*	?	18	8%	-14%
COc1cc2c(cc1OC)C(COc1ccc3c(C)cc(=O)oc3c1)N(C(=O)c1ccccc1F)CC2 (centres undefined)	2%	.	-8	.	i
Clc1cccc(-n2ncc3c(Nc4ccc5c(c4)OCCO5)ncnc32)c1	6%	.	-12	.	-13%
Cc1ccc(-c2nn(CC(=O)Nc3cccc(C(F)(F)F)c3)c(=O)c3ccccc23)cc1	0%	.	-10	.	i
CCOc1cccc(-c2c(C(=O)N/N=C(\C)c3ccccn3)nnn2-c2nonc2N)c1	0%	-21%	2	-10%	-12%
O=C(NCc1ccccc1Cl)C(=O)NCC(c1ccco1)S(=O)(=O)c1cccs1 (centres undefined)	0%	.	-26	.	-38%
CO/N=C/c1ccc(N2CCN(C(=O)c3cccc(C(F)(F)F)c3)CC2)c([N+](=O)[O-])c1	-1%	-2%	-10	?	-1%[57.5 µM]
Cc1cccc(N=C2NC(=O)/C(=C/C=C/c3ccco3)S2)c1C	1%	0%	-77*	-7%	i
COc1cc(OCc2ccccc2)c2c(CCC(=O)O)cc(=O)oc2c1	.	27%	5	-11%	i
Cn1c(=O)cc(SCC(=O)NCc2ccc(F)cc2)c2ccc(Cl)cc21	2%	.	-6	.	i
O=C(Nc1nc2ccc(F)cc2s1)c1nc(S(=O)(=O)Cc2ccccc2)ncc1Cl	0%	.	.	.	-32%
CC(C(=O)NCC1CCCCC1)N(C)Cc1ccc(Cl)cc1 (centres undefined)	5%	-2%	-78*	3%	-30%
